What was measured:
Assay in all cases: DAPPL (digital affinity profiling via proximity ligation, sequencing); 10 mM Tris-HCl pH 7.5, 50 mM NaCl, 1 mM DTT, 4% glycerol, room temperature, 30 min; GST-TFs on glutathione beads, 16-mer random dsDNA library, 0.1% formaldehyde crosslink after washing; high values mean tight binding
Details in all cases: protein: recombinant; tags: N-terminal GST; dsDNA, one strand shown
ERF = biological target: T1, ERF (Homo sapiens, UniProt P50548 1-548)
T1 sequence: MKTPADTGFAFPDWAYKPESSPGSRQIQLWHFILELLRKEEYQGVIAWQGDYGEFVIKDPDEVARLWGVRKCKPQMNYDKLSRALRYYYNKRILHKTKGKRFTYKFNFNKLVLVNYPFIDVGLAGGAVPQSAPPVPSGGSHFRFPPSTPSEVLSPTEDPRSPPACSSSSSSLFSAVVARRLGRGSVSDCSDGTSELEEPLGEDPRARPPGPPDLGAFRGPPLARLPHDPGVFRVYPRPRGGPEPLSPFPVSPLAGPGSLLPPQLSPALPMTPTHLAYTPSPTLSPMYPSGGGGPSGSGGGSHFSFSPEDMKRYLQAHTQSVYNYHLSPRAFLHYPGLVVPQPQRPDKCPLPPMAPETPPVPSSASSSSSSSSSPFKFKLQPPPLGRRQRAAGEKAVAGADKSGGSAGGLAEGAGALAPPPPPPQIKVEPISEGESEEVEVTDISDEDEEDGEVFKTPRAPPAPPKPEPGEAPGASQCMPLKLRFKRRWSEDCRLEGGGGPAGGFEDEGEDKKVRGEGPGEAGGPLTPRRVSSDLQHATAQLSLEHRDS
In short: (§1)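 GST fusions of human transcription factors were expressed in yeast and captured with glutathione beads. Once given DNA barcodes and pooled alongside a tag-only sample, they were incubated for 30 min at room temperature with 200 nmole of a random double-stranded 16-mer DNA library in Tris/NaCl/DTT/glycerol buffer, then washed, crosslinked (0.1% formaldehyde), proximity-ligated, PCR-amplified and sequenced on an Illumina NextSeq500. The binding signal of each hexamer is its read frequency for a factor divided by its frequency for the tag-only sample.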

ETV3L = biological target: T2, ETV3L (Homo sapiens, UniProt Q6ZN32 1-361)
T2 sequence: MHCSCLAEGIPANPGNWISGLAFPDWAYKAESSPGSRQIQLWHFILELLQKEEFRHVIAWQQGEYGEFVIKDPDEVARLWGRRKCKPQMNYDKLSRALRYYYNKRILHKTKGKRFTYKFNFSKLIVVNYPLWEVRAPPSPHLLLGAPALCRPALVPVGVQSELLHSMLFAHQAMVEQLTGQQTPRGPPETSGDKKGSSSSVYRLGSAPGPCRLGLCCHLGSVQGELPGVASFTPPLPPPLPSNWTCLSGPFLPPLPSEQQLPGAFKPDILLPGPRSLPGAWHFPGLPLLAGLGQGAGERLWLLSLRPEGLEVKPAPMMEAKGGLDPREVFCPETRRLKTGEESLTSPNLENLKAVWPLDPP
In short: as §1

ETS2 = biological target: T3, ETS2 (Homo sapiens, UniProt P15036 1-469)
T3 sequence: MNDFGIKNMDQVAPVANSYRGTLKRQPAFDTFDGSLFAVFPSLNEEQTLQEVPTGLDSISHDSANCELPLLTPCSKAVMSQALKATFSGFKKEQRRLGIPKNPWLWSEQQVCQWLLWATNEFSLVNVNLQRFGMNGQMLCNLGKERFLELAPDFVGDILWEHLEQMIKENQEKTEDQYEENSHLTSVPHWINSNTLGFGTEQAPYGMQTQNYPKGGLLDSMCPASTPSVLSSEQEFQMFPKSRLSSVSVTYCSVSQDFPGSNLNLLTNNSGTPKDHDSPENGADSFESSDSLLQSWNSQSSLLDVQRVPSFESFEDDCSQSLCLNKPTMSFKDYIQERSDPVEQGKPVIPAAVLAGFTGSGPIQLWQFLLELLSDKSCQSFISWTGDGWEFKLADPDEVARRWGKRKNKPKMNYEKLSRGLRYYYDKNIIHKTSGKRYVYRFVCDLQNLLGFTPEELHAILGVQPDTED
In short: as §1

SPDEF = biological target: T4, SPDEF (Homo sapiens, UniProt O95238 1-335)
T4 sequence: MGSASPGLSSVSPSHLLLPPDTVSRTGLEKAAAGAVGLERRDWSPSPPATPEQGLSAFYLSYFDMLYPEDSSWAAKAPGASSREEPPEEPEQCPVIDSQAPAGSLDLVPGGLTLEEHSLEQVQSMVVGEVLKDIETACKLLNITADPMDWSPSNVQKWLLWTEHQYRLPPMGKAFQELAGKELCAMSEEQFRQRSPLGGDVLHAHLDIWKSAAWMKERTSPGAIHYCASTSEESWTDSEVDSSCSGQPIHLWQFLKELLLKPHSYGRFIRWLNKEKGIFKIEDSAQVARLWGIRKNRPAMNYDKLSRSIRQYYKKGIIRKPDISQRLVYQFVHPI
In short: as §1

ETV7 = biological target: T5, ETV7 (Homo sapiens, UniProt Q9Y603 1-341)
T5 sequence: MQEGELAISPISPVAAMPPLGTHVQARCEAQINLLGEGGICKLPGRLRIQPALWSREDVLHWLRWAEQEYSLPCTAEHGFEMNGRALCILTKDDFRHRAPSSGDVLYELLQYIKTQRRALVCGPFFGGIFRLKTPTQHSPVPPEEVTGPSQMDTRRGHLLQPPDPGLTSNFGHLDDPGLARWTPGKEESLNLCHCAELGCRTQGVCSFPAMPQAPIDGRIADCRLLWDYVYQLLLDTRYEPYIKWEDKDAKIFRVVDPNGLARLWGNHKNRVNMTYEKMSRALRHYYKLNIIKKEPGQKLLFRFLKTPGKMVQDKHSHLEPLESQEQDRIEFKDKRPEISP
In short: as §1

ELF5 = biological target: T6, ELF5 (Homo sapiens, UniProt Q9UKW6-2 1-255)
T6 sequence: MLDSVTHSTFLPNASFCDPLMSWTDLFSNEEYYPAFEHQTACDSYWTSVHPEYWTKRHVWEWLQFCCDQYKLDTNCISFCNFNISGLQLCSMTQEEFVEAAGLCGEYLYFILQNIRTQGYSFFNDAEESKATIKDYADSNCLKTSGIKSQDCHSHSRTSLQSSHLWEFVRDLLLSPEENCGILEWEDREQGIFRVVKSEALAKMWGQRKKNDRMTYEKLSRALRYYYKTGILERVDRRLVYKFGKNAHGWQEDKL
In short: as §1

ETV3 = biological target: T7, ETV3 (Homo sapiens, UniProt P41162-2 1-143)
T7 sequence: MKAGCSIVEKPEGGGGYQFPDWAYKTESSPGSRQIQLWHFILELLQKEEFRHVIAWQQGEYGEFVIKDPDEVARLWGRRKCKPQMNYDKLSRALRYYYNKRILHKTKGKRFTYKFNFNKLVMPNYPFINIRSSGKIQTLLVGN
In short: as §1

ETV6 = ETV6 (Homo sapiens, UniProt P41212 1-452)
Chain of ETV6 (P41212 whole entry): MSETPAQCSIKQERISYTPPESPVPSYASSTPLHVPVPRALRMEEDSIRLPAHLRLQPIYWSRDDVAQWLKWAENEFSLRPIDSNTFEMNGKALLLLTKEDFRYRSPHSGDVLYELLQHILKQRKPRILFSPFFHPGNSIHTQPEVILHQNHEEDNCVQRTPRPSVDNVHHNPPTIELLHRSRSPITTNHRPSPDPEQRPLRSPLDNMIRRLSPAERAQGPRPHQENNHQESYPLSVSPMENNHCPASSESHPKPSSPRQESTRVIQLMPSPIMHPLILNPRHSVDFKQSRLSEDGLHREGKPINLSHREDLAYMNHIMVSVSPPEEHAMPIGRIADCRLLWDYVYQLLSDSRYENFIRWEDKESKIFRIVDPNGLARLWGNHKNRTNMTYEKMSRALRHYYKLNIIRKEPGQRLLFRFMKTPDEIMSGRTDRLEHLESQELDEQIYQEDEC
In short: as §1

Row | Sequence | binding signal (ERF) | binding signal (ETV3L) | binding signal (ETS2) | binding signal (SPDEF) | binding signal (ETV7) | binding signal (ELF5) | binding signal (ETV3) | binding signal (ETV6)
1 | ACTTTC | 1.63 fold enrichment (6-mer frequency, TF over GST control) | 1.59 fold enrichment (6-mer frequency, TF over GST control) | 1.6 fold enrichment (6-mer frequency, TF over GST control) | 1.51 fold enrichment (6-mer frequency, TF over GST control) | 1.51 fold enrichment (6-mer frequency, TF over GST control) | 1.74 fold enrichment (6-mer frequency, TF over GST control) | 1.63 fold enrichment (6-mer frequency, TF over GST control) | 1.57 fold enrichment (6-mer frequency, TF over GST control)
2 | GGACCT | 1.31 fold enrichment (6-mer frequency, TF over GST control) | 1.43 fold enrichment (6-mer frequency, TF over GST control) | 1.41 fold enrichment (6-mer frequency, TF over GST control) | 1.53 fold enrichment (6-mer frequency, TF over GST control) | 1.34 fold enrichment (6-mer frequency, TF over GST control) | 1.27 fold enrichment (6-mer frequency, TF over GST control) | 1.32 fold enrichment (6-mer frequency, TF over GST control) | 1.34 fold enrichment (6-mer frequency, TF over GST control)
3 | TCGATC | 1.12 fold enrichment (6-mer frequency, TF over GST control) | 1.2 fold enrichment (6-mer frequency, TF over GST control) | 1.15 fold enrichment (6-mer frequency, TF over GST control) | 1.09 fold enrichment (6-mer frequency, TF over GST control) | 1.17 fold enrichment (6-mer frequency, TF over GST control) | 1.11 fold enrichment (6-mer frequency, TF over GST control) | 1.18 fold enrichment (6-mer frequency, TF over GST control) | 1.11 fold enrichment (6-mer frequency, TF over GST control)
4 | ATCTCC | 1.47 fold enrichment (6-mer frequency, TF over GST control) | 1.46 fold enrichment (6-mer frequency, TF over GST control) | 1.5 fold enrichment (6-mer frequency, TF over GST control) | 1.68 fold enrichment (6-mer frequency, TF over GST control) | 1.31 fold enrichment (6-mer frequency, TF over GST control) | 1.53 fold enrichment (6-mer frequency, TF over GST control) | 1.44 fold enrichment (6-mer frequency, TF over GST control) | 1.51 fold enrichment (6-mer frequency, TF over GST control)
5 | CATTTA | 1.23 fold enrichment (6-mer frequency, TF over GST control) | 1.24 fold enrichment (6-mer frequency, TF over GST control) | 1.31 fold enrichment (6-mer frequency, TF over GST control) | 1.22 fold enrichment (6-mer frequency, TF over GST control) | 1.27 fold enrichment (6-mer frequency, TF over GST control) | 1.11 fold enrichment (6-mer frequency, TF over GST control) | 1.23 fold enrichment (6-mer frequency, TF over GST control) | 1.13 fold enrichment (6-mer frequency, TF over GST control)
6 | CCGCTT | 1.77 fold enrichment (6-mer frequency, TF over GST control) | 1.89 fold enrichment (6-mer frequency, TF over GST control) | 1.95 fold enrichment (6-mer frequency, TF over GST control) | 1.99 fold enrichment (6-mer frequency, TF over GST control) | 1.62 fold enrichment (6-mer frequency, TF over GST control) | 2.05 fold enrichment (6-mer frequency, TF over GST control) | 1.96 fold enrichment (6-mer frequency, TF over GST control) | 2.17 fold enrichment (6-mer frequency, TF over GST control)
7 | GAATAA | 1.23 fold enrichment (6-mer frequency, TF over GST control) | 1.15 fold enrichment (6-mer frequency, TF over GST control) | 1.09 fold enrichment (6-mer frequency, TF over GST control) | 1.09 fold enrichment (6-mer frequency, TF over GST control) | 1.07 fold enrichment (6-mer frequency, TF over GST control) | 1.05 fold enrichment (6-mer frequency, TF over GST control) | 1.06 fold enrichment (6-mer frequency, TF over GST control) | 1.16 fold enrichment (6-mer frequency, TF over GST control)
8 | ATATAC | 1.19 fold enrichment (6-mer frequency, TF over GST control) | 1.17 fold enrichment (6-mer frequency, TF over GST control) | 1.26 fold enrichment (6-mer frequency, TF over GST control) | 1.29 fold enrichment (6-mer frequency, TF over GST control) | 1.24 fold enrichment (6-mer frequency, TF over GST control) | 1.12 fold enrichment (6-mer frequency, TF over GST control) | 1.17 fold enrichment (6-mer frequency, TF over GST control) | 1.19 fold enrichment (6-mer frequency, TF over GST control)
9 | ATTTAC | 1.27 fold enrichment (6-mer frequency, TF over GST control) | 1.18 fold enrichment (6-mer frequency, TF over GST control) | 1.28 fold enrichment (6-mer frequency, TF over GST control) | 1.21 fold enrichment (6-mer frequency, TF over GST control) | 1.28 fold enrichment (6-mer frequency, TF over GST control) | 1.25 fold enrichment (6-mer frequency, TF over GST control) | 1.29 fold enrichment (6-mer frequency, TF over GST control) | 1.18 fold enrichment (6-mer frequency, TF over GST control)
10 | CTCCAC | 1.31 fold enrichment (6-mer frequency, TF over GST control) | 1.45 fold enrichment (6-mer frequency, TF over GST control) | 1.43 fold enrichment (6-mer frequency, TF over GST control) | 1.27 fold enrichment (6-mer frequency, TF over GST control) | 1.39 fold enrichment (6-mer frequency, TF over GST control) | 1.35 fold enrichment (6-mer frequency, TF over GST control) | 1.3 fold enrichment (6-mer frequency, TF over GST control) | 1.26 fold enrichment (6-mer frequency, TF over GST control)
11 | ATAAAA | 1.13 fold enrichment (6-mer frequency, TF over GST control) | 1.15 fold enrichment (6-mer frequency, TF over GST control) | 1.17 fold enrichment (6-mer frequency, TF over GST control) | 1.12 fold enrichment (6-mer frequency, TF over GST control) | 1.1 fold enrichment (6-mer frequency, TF over GST control) | 1.11 fold enrichment (6-mer frequency, TF over GST control) | 1.15 fold enrichment (6-mer frequency, TF over GST control) | 1.16 fold enrichment (6-mer frequency, TF over GST control)
12 | TTATCC | 1.44 fold enrichment (6-mer frequency, TF over GST control) | 1.38 fold enrichment (6-mer frequency, TF over GST control) | 1.51 fold enrichment (6-mer frequency, TF over GST control) | 1.76 fold enrichment (6-mer frequency, TF over GST control) | 1.44 fold enrichment (6-mer frequency, TF over GST control) | 1.56 fold enrichment (6-mer frequency, TF over GST control) | 1.51 fold enrichment (6-mer frequency, TF over GST control) | 1.47 fold enrichment (6-mer frequency, TF over GST control)
13 | CATTTG | 1.4 fold enrichment (6-mer frequency, TF over GST control) | 1.25 fold enrichment (6-mer frequency, TF over GST control) | 1.31 fold enrichment (6-mer frequency, TF over GST control) | 1.25 fold enrichment (6-mer frequency, TF over GST control) | 1.3 fold enrichment (6-mer frequency, TF over GST control) | 1.18 fold enrichment (6-mer frequency, TF over GST control) | 1.25 fold enrichment (6-mer frequency, TF over GST control) | 1.21 fold enrichment (6-mer frequency, TF over GST control)
14 | AACAAA | 1.2 fold enrichment (6-mer frequency, TF over GST control) | 1.14 fold enrichment (6-mer frequency, TF over GST control) | 1.22 fold enrichment (6-mer frequency, TF over GST control) | 1.11 fold enrichment (6-mer frequency, TF over GST control) | 1.13 fold enrichment (6-mer frequency, TF over GST control) | 1.16 fold enrichment (6-mer frequency, TF over GST control) | 1.15 fold enrichment (6-mer frequency, TF over GST control) | 1.18 fold enrichment (6-mer frequency, TF over GST control)
15 | TGTGCT | 1.19 fold enrichment (6-mer frequency, TF over GST control) | 1.12 fold enrichment (6-mer frequency, TF over GST control) | 1.12 fold enrichment (6-mer frequency, TF over GST control) | 1.31 fold enrichment (6-mer frequency, TF over GST control) | 1.18 fold enrichment (6-mer frequency, TF over GST control) | 1.15 fold enrichment (6-mer frequency, TF over GST control) | 1.18 fold enrichment (6-mer frequency, TF over GST control) | 1.22 fold enrichment (6-mer frequency, TF over GST control)
